Data taken from PubChem BioAssay (NCATS).
Inconclusive results are not listed. Active and inactive are the calls of the source. Calls follow the shape of the dose curve; as a rule, active = well fitted inhibition curve with a large enough effect; inconclusive = small, poorly fitted or top-dose-only effect; inactive = flat fitted curve, though single readings scatter.

Assay: P-glycoprotein substrates identified in KB-8-5-11 adenocarcinoma cell line, qHTS therapeutic library screen (AID 1346987); also: nearly all actives have a fitted effect of over 65% in size
Conditions: KB-8-5-11 (P-gp overexpressing) viability, CellTiter-Glo, 72 h; series mostly up to 44.5 µM; activity change, negative = cytotoxicity: at the top concentration
Source text: The ATP-binding cassette transporters P-glycoprotein (P-gp) is known to limit brain penetration of many chemotherapy drugs. […] As such, we developed a high-throughput screen (HTS) to identify substrates of P-gp from a series of chemical libraries including the National Center for Advancing Translational Sciences Pharmaceutical Collection NPC, 2,816 compounds), testing a total of 10,804 compounds, most of which have known mechanisms of action. We used the CellTiter-Glo viability assay to test library compounds against the parental KB-3-1 human cervical adenocarcinoma cell line and the colchicine-selected sub-line KB-8-5-11 that over-expresses P-gp. KB-8-5-11 cells were also tested in the presence of a P-gp inhibitor (tariquidar) to assess reversability of transporter-mediated resistance. Of the tested compounds, a total of 90 P-gp substrates were identified including 55 newly identified P-gp substrates. Substrates were confirmed using an orthogonal killing assay against HEK-293 cells transfected with P-gp. As exemplars, we confirmed that […] (cyclin-dependent kinase inhibitor); AT9283, (Janus kinase 2/3 inhibitor); ispinesib (kinesin spindle protein inhibitor); gedatolisib (PKI-587, phosphoinositide 3-kinase/mammalian target of rampamycin inhibitor); GSK-690693 (AKT inhibitor); and KW-2478 (heat shock protein 90 inhibitor) were substrates , and direct ATPase stimulation was assessed. ABCG2 was also found to confer high levels of resistance to AT9283, GSK-690693 and gedatolisib, while ispinesib, AT7519 and KW-2478 were weaker substrates.
The HeLa derivative cell line, KB-3-1, and its colchicine-selected, P-gp-overexpressing subline, KB-8-5-11 were maintained in DMEM with 10% FCS and Pen/Strep with glutamine at 37 degree C in 5% CO2. For KB-8-5-11 cells, colchicine was added to the medium at a concentration of 100 ng/mL. HEK-293 cells transfected with empty vector (pcDNA) or vector containing human ABCB1 (MDR-19) or ABCG2 (R-5) have been described previously (Robey, Lin, Qiu, Chan & Bates, 2011) and were maintained in EMEM supplemented with 10% FCS, Pen/Strep and glutamine with 2 mg/ml G418 to select for the expression of the transporter. Cultures were confirmed to be free of mycoplasma infection using the MycoAlert Mycoplasma Detection Kit (Lonza, Walkersville, MD). For the screen, assay medium was identical to culture medium except for KB-8-5-11 where colchicine was excluded from the medium.
All cell lines were plated into 1536-well plates at 500 cells/well in 5 uL media. Compounds were then pinned in dose-response using a 1536-head pin tool (Kalypsis, San Diego, CA) and plates were incubated at 37 degree C in 5% CO2 for an additional 72 h. CellTiter-Glo reagent (Promega) was dispensed into the wells, incubated for 5 min and luminescence was read on a ViewLux instrument (Perkin-Elmer). Cytotoxic compounds were defined as those that yielded a curve class of -1.1, -1.2, -2.1, -2.2, -2.3, or -2.4, a maximum response of >50% and an AC50 of < 10 uM. Cherry-picked hits from screening analysis were tested with both the KB pair of cell lines, and the pcDNA (empty vector control) and MDR-19 (P-gp overexpressing) pair were tested, in the absence and presence of tariquidar.
% is scaled to controls: 0 for no effect and ±100 for the full control effect; potency is read from the fitted curve at half-maximal effect.

Row | SMILES | activity change, negative = cytotoxicity | Potency
1 | CC(C)NC(C)C | 5.54% (inactive) | –
2 | O=C(O)CCCc1ccc(N(CCCl)CCCl)cc1 | – | inactive
3 | CN1CC[C@]23c4c5ccc(O)c4O[C@H]2[C@@H](O)CC[C@H]3[C@H]1C5 | -0.241% [at 93.4 µM] (inactive) | –
4 | CCN[C@@H](C)Cc1cccc(C(F)(F)F)c1 | 12.2% [at 93.4 µM] (inactive) | –
5 | CN1C(=O)COc2c(C(=O)NC3CN4CCC3CC4)cc(Cl)cc21 (stereo not given) | 6.66% (inactive) | –
6 | C[C@H](N)C(=O)c1ccccc1 | – | inactive
7 | Oc1ccc(Cl)cc1 | 1.39% (inactive) | –
8 | CCCC(C)(COC(N)=O)COC(N)=O | -3.67% (inactive) | –
9 | Cc1ncsc1CCCl | 5.14% (inactive) | –
10 | CN[C@@H](C)Cc1ccccc1 | -8.83% [at 93.4 µM] (inactive) | –
11 | COP(=S)(OC)Oc1ccc(S(=O)(=O)N(C)C)cc1 | 3.24% (inactive) | –
12 | Nc1ccccc1 | -16.6% (inactive) | –
13 | CN1CC[C@]23c4c5ccc(O)c4O[C@H]2[C@@H](O)C=C[C@H]3[C@H]1C5 | -0.323% [at 93.4 µM] (inactive) | –
14 | O=C1OC(c2ccc(O)c(S(=O)(=O)O)c2)(c2ccc(O)c(S(=O)(=O)O)c2)c2c(Br)c(Br)c(Br)c(Br)c21 | -4% (inactive) | –
15 | C=C(C)[C@H]1CN[C@H](C(=O)O)[C@H]1CC(=O)O | -13.6% (inactive) | –
16 | CC(C)(C)NCC(O)c1ccccc1Cl (stereo not given) | -5.76% (inactive) | –
17 | CCCCCCCCCC(=O)O[C@H]1CC[C@H]2[C@@H]3CCC4=CC(=O)CC[C@@H]4[C@H]3CC[C@]12C | – | 6.51 µM (active)
18 | CC(C)=CC1C(C(=O)OCN2C(=O)C3=C(CCCC3)C2=O)C1(C)C (stereo not given) | 0.767% (inactive) | –
19 | Clc1ccc2c(c1)C(c1ccccc1)=NCc1nncn1-2 | 11.3% (inactive) | –
20 | Nc1ccc([As](=O)(O)O)cc1 | -20.3% (inactive) | –

Row | SMILES | activity change, negative = cytotoxicity | Potency
21 | CC(NC(C)(C)C)C(=O)c1cccc(Cl)c1 (stereo not given) | – | inactive
22 | CCCCC/C=C\C/C=C\C/C=C\C/C=C\CCCC(=O)NCC(=O)O | 0.883% [at 5.11 µM] (inactive) | –
23 | COP(=S)(OC)SCN1C(=O)c2ccccc2C1=O | -6.64% (inactive) | –
24 | NC(=O)CS(=O)C(c1ccccc1)c1ccccc1 (stereo not given) | 2.94% (inactive) | –
25 | O=C1CN=C(c2ccccc2)c2cc([N+](=O)[O-])ccc2N1 | 9.99% (inactive) | –
26 | [N-]=[N+]=CC(=O)OC[C@H](N)C(=O)O | 11.5% (inactive) | –
27 | C#C[C@]1(O)CC[C@H]2[C@@H]3CCC4=CC(=O)CC[C@]4(C)[C@H]3CC[C@@]21C | -28.5% (inactive) | –
28 | c1ccc(CN2CCNCC2)cc1 | 1.5% [at 163 µM] (inactive) | –
29 | Nc1ccccc1C(=O)O | 2.65% (inactive) | –
30 | C=CCC1([C@H](C)CCC)C(=O)NC(=O)NC1=O | -10.6% [at 93.4 µM] (inactive) | –
31 | C[C@@H](N)[C@@H](O)c1ccccc1 | -2.31% [at 17.3 µM] (inactive) | –
32 | O=C1Nc2ccc(Cl)cc2C(c2ccccc2)=NC1O (stereo not given) | – | inactive
33 | NCCc1ccc(O)cc1 | -0.315% (inactive) | –
34 | CC(=O)NC1CCSC1=O (stereo not given) | – | inactive
35 | O=C(O)/C=C\C(=O)O | -26.3% (inactive) | –
36 | C[C@](O)(CS(=O)(=O)c1ccc(F)cc1)C(=O)Nc1ccc(C#N)c(C(F)(F)F)c1 | – | 14.6 µM (active)
37 | COC(=O)C(Cl)C(=O)OC | -13% (inactive) | –
38 | CCOC(=O)CC(SP(=S)(OC)OC)C(=O)OCC (stereo not given) | – | inactive
39 | O=C(Nc1ccc(Br)cc1)c1cc(Br)cc(Br)c1O | – | 4.61 µM (active)
40 | CCC1(CC)C(=O)C=CNC1=O | -5.18% (inactive) | –
